# Results filed as inconclusive are left out. Activity calls are given as the source filed them. Unless noted, the call rests on the fitted dose curve; in most records, active means well fitted inhibition curve with a large enough effect; inconclusive means small, poorly fitted or top-dose-only effect; inactive means flat fitted curve, though single readings scatter.
# What was measured:
# [1] = qHTS for identification of novel therapeutic agents for treatment of microphthalmiaassociated transcription factor (MiT) renal cell carcinoma (RCC) (AID 1963991; calls by dose curve); settings: CellTiter-Glo, 48 h; for z-score: stronger effect = lower value; for Potency: active = Z-AUC below -0.8 in all three lines
# Method in brief: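 Curves over 11 concentrations were fitted to CellTiter-Glo luminescence, scaled between empty wells (0%) and DMSO (100%) viability. Cells were UOK109, UOK124 and UOK145 TFE3-fusion RCC lines at 500/well, exposed 48 hours at 37 C.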
# [2] = qHTS profiling for inhibitors of Plasmodium falciparum proliferation (AID 504749); further: nearly all actives have a fitted effect of over 60% in size; settings: P. falciparum in erythrocytes, SYBR Green DNA, 72 h
# Method in brief: (§1)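 P. falciparum-infected erythrocytes (0.3% parasitemia, 2.5% hematocrit final) were exposed to compounds for 72 h at 37 C in 5% CO2, then lysed with SYBR Green buffer overnight at room temperature; parasite DNA fluorescence was normalized to artemisinin and DMSO controls.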
# 3D7 = assay: as above; settings: P. falciparum in erythrocytes, SYBR Green DNA, 72 h; series mostly up to 28.7 µM
# Method in brief: as §1
# 7G8 = assay: as above; settings: P. falciparum in erythrocytes, SYBR Green DNA, 72 h; series mostly up to 28.7 µM
# Method in brief: as §1
# AA1029 = assay: as above; settings: P. falciparum in erythrocytes, SYBR Green DNA, 72 h; series mostly up to 28.7 µM
# Method in brief: as §1
# AS120 = assay: as above; settings: P. falciparum in erythrocytes, SYBR Green DNA, 72 h; series mostly up to 28.7 µM
# Method in brief: as §1
# ATS189 = assay: as above; settings: P. falciparum in erythrocytes, SYBR Green DNA, 72 h; series mostly up to 28.7 µM
# Method in brief: as §1
# ATS95 = assay: as above; settings: P. falciparum in erythrocytes, SYBR Green DNA, 72 h; series mostly up to 28.7 µM
# Method in brief: as §1
# C2A = assay: as above; settings: P. falciparum in erythrocytes, SYBR Green DNA, 72 h; series mostly up to 28.7 µM
# Method in brief: as §1
# CP192 = assay: as above; settings: P. falciparum in erythrocytes, SYBR Green DNA, 72 h; series mostly up to 28.7 µM
# Method in brief: as §1
# CP194 = assay: as above; settings: P. falciparum in erythrocytes, SYBR Green DNA, 72 h; series mostly up to 28.7 µM
# Method in brief: as §1
# CP201 = assay: as above; settings: P. falciparum in erythrocytes, SYBR Green DNA, 72 h; series mostly up to 28.7 µM
# Method in brief: as §1
# CP211 = assay: as above; settings: P. falciparum in erythrocytes, SYBR Green DNA, 72 h; series mostly up to 28.7 µM
# Method in brief: as §1
# CP215 = assay: as above; settings: P. falciparum in erythrocytes, SYBR Green DNA, 72 h; series mostly up to 28.7 µM
# Method in brief: as §1
# CP217 = assay: as above; settings: P. falciparum in erythrocytes, SYBR Green DNA, 72 h; series mostly up to 28.7 µM
# Method in brief: as §1
# CP237 = assay: as above; settings: P. falciparum in erythrocytes, SYBR Green DNA, 72 h; series mostly up to 28.7 µM
# Method in brief: as §1
# [3] = TFE3-RCC UOK109 viability, measured here: UOK109 Z-AUC
# [4] = TFE3-RCC viability, measured here: UOK124 Z-AUC
# [5] = TFE3-RCC viability, measured here: UOK145 Z-AUC
# Potency means the concentration at half of the fitted maximal effect.
compound,measurement,setting,value
CC=C1C2C=C(C)CC1(N)c1ccc(=O)[nH]c1C2 (stereo not given),z-score,[1]; [3],0.936
same,z-score,[1]; [4],0.297
same,z-score,[1]; [5],1.2
Cc1cc(OCCCS(C)(=O)=O)cc(C)c1-c1cccc(COc2ccc3c(c2)OC[C@H]3CC(=O)O)c1,z-score,[1]; [3],0.542
same,z-score,[1]; [4],0.159
same,z-score,[1]; [5],0.614
CC(=O)OCC(=O)[C@@]1(O)CC[C@H]2[C@@H]3CCC4=CC(=O)C=C[C@]4(C)[C@@H]3[C@@H](O)C[C@@]21C,z-score,[1]; [3],0.953
same,z-score,[1]; [4],0.317
same,z-score,[1]; [5],-2.56
CN[C@@H]1[C@@H](O)[C@@H](O[C@@H]2[C@@H](O)[C@H](O[C@H]3O[C@H](CN)[C@@H](O)[C@H](O)[C@@H]3O)[C@@H](N)C[C@@H]2NC(=O)[C@@H](O)CN)OC[C@]1(C)O,z-score,[1]; [3],2.18
same,z-score,[1]; [4],0.621
same,z-score,[1]; [5],0.614
CC1(C)OC2CC3C4CC(F)C5=CC(=O)C=CC5(C)C4C(O)CC3(C)[C@]2(C(=O)CO)O1 (stereo not given in full),z-score,[1]; [3],0.56
same,z-score,[1]; [4],1.01
same,z-score,[1]; [5],-1.73
C[C@@H](O)[C@H]1C(=O)N2C(C(=O)OCOC(=O)C(C)(C)C)=C(SC3CN(C4=NCCS4)C3)[C@H](C)[C@H]12,z-score,[1]; [3],1.65
same,z-score,[1]; [4],-0.138
same,z-score,[1]; [5],0.788
CC[C@]1(O)C[C@H]2CN(CCC3=c4ccccc4=N[C]3[C@@](C(=O)OC)(c3cc4c(cc3OC)N(C)[C@H]3[C@@](O)(C(N)=O)[C@H](O)[C@]5(CC)C=CCN6CC[C@]43[C@@H]65)C2)C1,Potency,[1]; TFE3-RCC UOK109 viability,0.332 µM (active)
same,z-score,[1]; [3],-0.8
same,z-score,[1]; [4],-1.02
same,z-score,[1]; [5],-0.904
C[C@@H]1C[C@H]2[C@@H]3CCC4=CC(=O)C=C[C@]4(C)[C@@]3(F)[C@@H](O)C[C@]2(C)[C@@]1(O)C(=O)CO,z-score,[1]; [3],0.745
same,z-score,[1]; [4],0.108
same,z-score,[1]; [5],-1.45
COc1c(C)c2c(c(O)c1CC=C(C)CCC(=O)OCCN1CCOCC1)C(=O)OC2,Potency,[2]; parasite line A,7.94 µM (active)
same,Potency,[2]; parasite line B,10 µM (active)
same,Potency,3D7,11.2 µM (active)
same,Potency,7G8,4.47 µM (active)
same,Potency,AA1029,10 µM (active)
same,Potency,AS120,7.94 µM (active)
same,Potency,ATS189,7.94 µM (active)
same,Potency,ATS95,7.94 µM (active)
same,Potency,C2A,11.2 µM (active)
same,Potency,CP192,8.49 µM (active)
same,Potency,CP194,6.75 µM (active)
same,Potency,CP201,13.5 µM (active)
same,Potency,CP211,6.01 µM (active)
same,Potency,CP215,6.01 µM (active)
same,Potency,CP217,7.94 µM (active)
same,Potency,CP237,8.91 µM (active)
Fc1ccc(C(c2ccc(F)cc2)N2CCN(CC=Cc3ccccc3)CC2)cc1,Potency,CP192,inactive
COc1cc(C=CC(=O)O)ccc1O,z-score,[1]; [3],-0.0784
same,z-score,[1]; [4],0.112
same,z-score,[1]; [5],0.103
C[C@@H]1O[C@@H](O[C@H]2CC[C@@]3(C)[C@H](CC[C@@H]4[C@H]3C[C@@H](O)[C@]3(C)[C@@H](C5=CC(=O)OC5)CC[C@]43O)C2)C[C@H](O)[C@@H]1O[C@H]1C[C@H](O)[C@H](O[C@H]2C[C@H](O)[C@@H](O)[C@@H](C)O2)[C@H](C)O1 (stereo in doubt),Potency,[1]; TFE3-RCC UOK109 viability,0.215 µM (active)
same,z-score,[1]; [3],-2.46
same,z-score,[1]; [4],-1.68
same,z-score,[1]; [5],-0.987
COc1cc(CNC(=O)CCCCC=CC(C)C)ccc1O,z-score,[1]; [3],0.273
same,z-score,[1]; [4],0.406
same,z-score,[1]; [5],0.0429
O=C(O)C1=NC(C(=O)O)CC(C=CN2c3cc(O)c(OC4OC(CO)C(O)C(O)C4O)cc3CC2C(=O)O)=C1 (stereo not given),z-score,[1]; [3],1.58
same,z-score,[1]; [4],0.431
same,z-score,[1]; [5],0.57
